A selection: hits, their analogues and other compounds. The true share with any hit is near 27%.
CYP2C9 act: CYP2C9 (human) activation | recombinant CYP2C9, luciferin-H conversion, luminescence; stronger effect = higher value; factor 1 = untreated enzyme, 0 = blocked | activation factor at 5 µM | hit rate 1.4% among 96,000 | AID 1024;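 active = activation factor of 2 or more for CYP2C9 at a 5 µM dose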;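 note: 0 = sulfaphenazole-blocked wells and 1 = vehicle-only wells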
Target sequence (P11712 whole entry, looked up): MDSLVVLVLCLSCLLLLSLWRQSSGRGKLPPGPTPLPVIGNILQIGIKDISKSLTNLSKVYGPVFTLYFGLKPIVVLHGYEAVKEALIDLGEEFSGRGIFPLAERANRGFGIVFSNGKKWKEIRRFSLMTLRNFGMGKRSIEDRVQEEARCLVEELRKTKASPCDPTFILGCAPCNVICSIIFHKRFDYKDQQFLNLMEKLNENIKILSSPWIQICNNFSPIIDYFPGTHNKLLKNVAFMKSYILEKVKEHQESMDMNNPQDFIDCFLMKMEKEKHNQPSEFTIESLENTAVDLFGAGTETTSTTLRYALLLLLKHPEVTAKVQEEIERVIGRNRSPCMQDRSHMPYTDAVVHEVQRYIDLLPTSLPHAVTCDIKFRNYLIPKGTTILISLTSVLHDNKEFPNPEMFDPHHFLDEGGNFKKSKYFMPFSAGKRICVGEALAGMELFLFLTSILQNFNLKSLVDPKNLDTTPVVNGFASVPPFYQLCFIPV
CYP2C9 inh: human CYP2C9 inhibition; P11712; inhibition, % at 5 µM; CYP2C9 Supersomes, luciferin-H conversion, luminescence; hit rate 20% among 96,000;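 active = blocking of liver enzyme CYP2C9 beyond about 50% at 5 µM, limit read from the data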
sEH activator: soluble epoxide hydrolase (human) activation. purified human sEH enzymatic activity, activator screen. hit rate 0.04% among 91,000. activation, % at 2 µM. P34913. AID 717; in the data active = activation above about 37%
CYP2C19 inhib: human CYP2C19 inhibition; inhibition, % at 5 µM; hit rate 21% among 96,000; CYP2C19 Supersomes, luciferin-H EGE luminescence, 30 min; AID 778;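 active = CYP2C19 inhibition above a set limit at 5 µM in the primary screen, cut at about 50% in these data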;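 note: plate controls were negative control wells for no effect and 2.5 mM tranylcypromine positive control for full effect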
sEH inh: blocks human soluble epoxide hydrolase activity; P34913; recombinant human sEH enzymatic activity assay; inhibition, % at 2 µM; hit rate 0.34% among 91,000; in the data active = inhibition above about 80%
CYP2C19 activ: activators of human cytochrome P450 2C19. recombinant CYP2C19, luciferin-H EGE luminescence; stronger effect = higher value; 0 = fully inhibited enzyme, 1 = untreated enzyme. activation factor at 5 µM. 96,000 tested, under 10 active. AID 1025;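 active = activation factor of at least 2 at 5 µM in the primary screen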;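 note: 0 = wells with 2.5 mM tranylcypromine and 1 = vehicle-only wells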
* marks the source's active call; other numbers are inactive results; x = no result shown.

SMILES	CYP2C9 act	CYP2C9 inh	sEH activator	CYP2C19 inhib	sEH inh	CYP2C19 activ
O=C(NCc1ccccn1)C1CCN(S(=O)(=O)N2CCCC2)CC1	1	-1	x	-6	x	1.1
O=C(CCc1c[nH]c2ccccc12)NCC1CCCO1 (stereo unspecified)	3.1*	-206	2	89*	-1	0.1
CC(=O)N1CCc2cc(S(=O)(=O)NCCN3CCC(C)CC3)ccc21	1	3	14	51*	-12	0.5
CCOC(=O)CSc1nnc([C@H](C)NC(=O)OC(C)(C)C)o1	1.1	-9	4	12	-4	0.9
Cc1cccc(NC(=O)N2CCCC2C(=O)NCc2cccs2)c1 (stereo unspecified)	0.9	10	-3	45	1	0.5
O=C1C=C(NCc2ccc(Cl)c(Cl)c2)C2(CCCCC2)O1	0.6	38	-19	77*	19	0.2
Cc1ccc(SC(C)C(=O)Nc2cccc(N(C)S(C)(=O)=O)c2)cc1 (stereo unspecified)	0.2	83*	8	61*	-6	0.4
C=CCn1c(SCC(=O)c2ccc(OC)cc2)nnc1-c1cc2cccc(OC)c2o1	1.1	-11	-1	21	1	0.8
Cn1c(=O)c2c(nc(CN3CCN(Cc4ccccc4)CC3)n2Cc2ccc(Cl)cc2)n(C)c1=O	0.5	51*	11	33	-7	0.7
COc1cccc(CNC(=O)C2CCN(S(=O)(=O)c3ccc4c(c3)CCC(=O)N4)CC2)c1	0.8	22	-22	-6	21	1.1
Cc1ccc2nc(N3CCN(Cc4nnnn4Cc4ccccc4)CC3)c(C#N)cc2c1	0.1	89*	22	78*	-23	0.2
COc1ccc(OC)c(N/C=C2/CCCCC2=O)c1	0.4	55*	9	31	-5	0.7
CC(NC(=O)NC1CCCCC1)C(c1cccs1)N1CCN(Cc2ccccc2)CC1 (stereo unspecified)	0.5	54*	x	39	x	0.6
CC(C)CN(C#N)c1nc(N2CCOCC2)nc(N2CCOCC2)n1	0.5	51*	-79	20	79	0.8
COC(=O)c1ccccc1NC(=O)CSc1n[nH]c(CC(C)C)n1	1.5	-50	-3	86*	3	0.1
Cc1cccc(C(=O)n2c(=S)nc3ccccn32)c1	1	-2	2	36	0	0.6
CC1CCC(NC(=O)C2CCN(C(=O)NC3CCCCC3)CC2)CC1 (stereo unspecified)	1.2	-18	-13	-17	12	1.2
CN1C(=S)SC(/[N+]([O-])=C\c2ccco2)C1(C)C (stereo unspecified)	1.1	-9	0	0	1	1
CC(C)Cn1c(SCc2nnc(-c3cccs3)o2)nc(O)cc1=O	0.3	75*	x	24	x	0.8
CC1=CC(C)(C)NC(=S)N1c1cccc(C)c1	0.9	6	0	44	2	0.6
CCN(CC)S(=O)(=O)c1ccc(NC(=O)C2CCCO2)cc1 (stereo unspecified)	0.8	21	12	9	-14	0.9
CS(=O)(=O)N(Cc1nnc(-c2cccs2)o1)c1ccc(Cl)cc1F	0.1	88*	5	99*	-6	0
Cc1noc(C)c1C(c1ccccc1)c1ccccc1	0.2	76*	17	94*	-18	0.1
O=C1c2ccccc2C(=O)N1CCCCSc1nc2ccccc2o1	0.3	66*	10	81*	-11	0.2
COC(=O)c1c(NC(=O)c2ccco2)sc(C(=O)N(C)C)c1C	x	x	5	x	-2	x
SMILES	CYP2C9 act	CYP2C9 inh	sEH activator	CYP2C19 inhib	sEH inh	CYP2C19 activ
Clc1ccc(Cc2ccc(Cl)nn2)c(Cl)c1	0.8	21	6	73*	-9	0.3
CCOC(=O)c1ccc(NC(=O)C(CC)CC)cc1	0.9	10	-5	55*	5	0.5
CC1=NC(C)Cc2ccccc21 (stereo unspecified)	1	-2	4	-10	-3	1.1
COC(=O)C1=C(C)OC(N)=C(C#N)C1c1c(C)nn(-c2ccccc2)c1Cl (stereo unspecified)	0	96*	-4	97*	5	0
CC(C)(C)OC(=O)NCCc1nnc(SCC(N)=O)o1	1.1	-12	-12	-13	10	1.1
CCOC(=O)c1ccc(NC(=O)Cn2cc3c(n2)CCC(C)C3)cc1 (stereo unspecified)	0.9	11	-9	19	9	0.8
O=C(NCCc1ccncc1)Nc1ccc(Cl)cc1	0	96*	-20	97*	24	0
CCN(CC)c1ccc(C(=O)OCC(=O)NC2CCCCC2C)cc1 (stereo unspecified)	1.3	-26	25	49	-28	0.5
CCCOc1ccc2c(=O)c(-c3cc(C(=O)OC)oc3C)c(C)oc2c1	0.5	48	6	20	-6	0.8
O=C(C1CC1)N1CCN=C1SCc1ccccc1Cl	0.7	27	-3	98*	2	0
CCN(CC)CCNC(=O)c1ccccn1	1	4	x	6	x	0.9
COc1ccc(N2CCN(CC(=O)Nc3cc(C)on3)CC2)cc1	0.9	8	x	-8	x	1.1
CC1(C)C(=O)OC(c2cccs2)C(C)(C)C1=O (stereo unspecified)	1	5	-8	71*	9	0.3
CCOC(=O)c1c(N)sc(C(O)(C(F)(F)F)C(F)(F)F)c1-c1ccc(F)cc1	0.3	75*	7	32	-5	0.7
COc1ccc(Nc2nnc(SCc3cc(=O)n4ccsc4n3)s2)cc1	0.6	41	x	49	x	0.5
OCCNc1nc(Nc2ccccc2)nc(Nc2ccccc2)n1	0.3	66*	10	20	-9	0.8
Nc1nnc(SCCOc2ccc(Br)cc2)s1	0.8	19	1	82*	0	0.2
CCc1ccc(NC(=O)N(CCCN2CCOCC2)C(C)c2cc3cccc(OC)c3o2)cc1 (stereo unspecified)	0.3	68*	-30	40	30	0.6
COc1ccc2c(c1)[nH]c1c(=O)n(Cc3ccco3)cnc12	0.8	23	3	3	-3	1
CC(C)C(=O)Nc1ccc2c(c1)nc(CCN1CCN(C)CC1)n2C	1.1	-8	6	-7	-6	1.1
O=C(CC1COc2ccccc2O1)NCCc1ccccc1 (stereo unspecified)	0.6	42	-47	54*	48	0.5
COc1ccc2[nH]cc(C(O)CN3CCC(C(N)=O)CC3)c2c1 (stereo unspecified)	1	2	-6	-8	7	1.1
COc1cccc(Cn2cnc3c(NS(=O)(=O)c4ccc(Cl)cc4)c(C)c(C)cc32)c1	0.6	37	-30	10	31	0.9

High-throughput results as filed in PubChem BioAssay.
